Results filed as inconclusive are left out. The source made the active and inactive calls. Unless noted, calls follow the shape of the dose curve; as a rule, active = well fitted curve in the direction sought with a large enough effect in the repeat runs; inconclusive = weak or mixed curves; inactive = no such curve, though single readings can be large; an effect the other way counts as inactive or inconclusive.
Tests used:
[1] = qHTS assay to identify small molecule antagonists of the sonic hedgehog signaling (Shh) pathway (AID 1259369; calls by dose curve; also: nearly all actives have a fitted effect of over 45% in size; also: potency is read from the fitted curve at half-maximal effect)
Summary of the method: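 NIH/3T3-derived 3T3Gli1-Luc cells with stably integrated Gli1-Luc reporter were preincubated 4hr at 37 C, then given compounds in DMSO plus Shh conditioned medium and incubated 24hr. Firefly luciferase luminescence read after 30min reagent at room temperature.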

[2] = molecular target: Estrogen receptor beta (Homo sapiens) (UniProt Q92731); assay: qHTS assay to identify small molecule agonists of the estrogen receptor beta (ER-beta) signaling pathway (AID 1259377; active = well fitted activation curve with a large enough effect in the signal ratio in the repeat runs, not every such curve was filed as active; the % refers to the signal ratio)
Estrogen receptor beta (Homo sapiens), sequence (Q92731 whole entry, looked up): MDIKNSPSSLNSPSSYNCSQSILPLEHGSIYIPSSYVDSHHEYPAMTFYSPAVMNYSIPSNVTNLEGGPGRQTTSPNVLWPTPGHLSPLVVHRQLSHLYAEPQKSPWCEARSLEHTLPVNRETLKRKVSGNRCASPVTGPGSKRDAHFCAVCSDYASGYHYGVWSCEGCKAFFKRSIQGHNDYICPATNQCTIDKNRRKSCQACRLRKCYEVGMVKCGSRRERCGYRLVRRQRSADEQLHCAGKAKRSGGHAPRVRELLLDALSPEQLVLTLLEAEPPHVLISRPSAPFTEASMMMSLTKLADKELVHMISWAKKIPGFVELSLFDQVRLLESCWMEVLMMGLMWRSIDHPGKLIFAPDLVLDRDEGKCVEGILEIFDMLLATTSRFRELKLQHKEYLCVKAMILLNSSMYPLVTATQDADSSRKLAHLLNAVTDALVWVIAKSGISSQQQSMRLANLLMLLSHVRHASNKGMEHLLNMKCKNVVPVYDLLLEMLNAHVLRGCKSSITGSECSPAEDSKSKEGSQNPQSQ
Summary of the method: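 In HEK293T cells bearing a UAS-beta-lactamase reporter under ER-beta control, DMSO-delivered compounds were incubated for 16 hr at 37C. Activity was detected as fluorescence 2 hours after LiveBLAzer B/G FRET substrate addition.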

[3] = molecular target: Estrogen receptor beta (Homo sapiens) (UniProt Q92731); assay: qHTS assay to identify small molecule antagonists of the estrogen receptor beta (ER-beta) signaling pathway (AID 1259378; active = well fitted inhibition curve with a large enough effect in the signal ratio in the repeat runs, not every such curve was filed as active; the % refers to the signal ratio)
Summary of the method: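 Antagonist mode: compounds added to beta-lactamase reporter HEK293T ER-beta-UAS cells stimulated with E2 (1nM final), 16 hr at 37C. LiveBLAzer B/G FRET substrate, 2 hours room temperature, fluorescence read-out.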

[4] = qHTS assay to identify small molecule agonists of the androgen receptor (AR) signaling pathway in the presence of an antagonist - cell viability counter screen (AID 1259379);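 also: MDA-kb2 human breast cancer cells carrying an MMTV luciferase reporter; series mostly up to about 92 µM; nearly all actives have a fitted effect of over 25% in size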
Summary of the method: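 MDA-kb2 human breast carcinoma cells (stable MMTV-luciferase, AR/GR responsive) were seeded 3,000 cells/well, pre-incubated 5 hr at 37C without CO2, then given 3.0uM nilutamide and compounds at 15 concentrations for 16 hr. Viability was read by CellTiter-Fluor fluorescence.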

[5] = qHTS assay to identify small molecule agonists of the estrogen receptor beta (ER-beta) signaling pathway - cell viability counter screen (AID 1259380); also: nearly all actives have a fitted effect of over 30% in size
Summary of the method: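 ER-beta-UAS-bla HEK293T cells in medium with 2% charcoal-stripped FBS were preincubated 6 hr at 37C, dosed with compound in DMSO for 16 hr, then after the bla read, CellTiter-Glo was added for 30 min at room temperature; luminescence recorded.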

[6] = qHTS assay to identify small molecule antagonists of the estrogen receptor beta (ER-beta) signaling pathway - cell viability counter screen (AID 1259382);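 also: HEK293T cells carrying ER-beta-UAS-bla reporter stimulated with estradiol; series mostly up to about 92 µM; nearly all actives have a fitted effect of over 55% in size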
Summary of the method: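 ER-beta-UAS-bla HEK293T cells (2,000/well, 2% charcoal-stripped FBS) were pre-incubated 6 hr at 37C, then given compound plus 1nM final 17-beta-estradiol for 16 hr. Viability was read in the same wells by CellTiter-Glo luminescence after 30 min at room temperature.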

[7] = molecular target: Estrogen receptor (Homo sapiens) (UniProt P03372); assay: qHTS assay to identify small molecule agonists of the estrogen receptor alpha (ER-alpha) signaling pathway in the presence of an antagonist (AID 1259383; calls by dose curve; also: top concentration of the series differs between compounds; nearly all actives have a fitted effect of over 15% in size)
Estrogen receptor (Homo sapiens), sequence (P03372 whole entry, looked up): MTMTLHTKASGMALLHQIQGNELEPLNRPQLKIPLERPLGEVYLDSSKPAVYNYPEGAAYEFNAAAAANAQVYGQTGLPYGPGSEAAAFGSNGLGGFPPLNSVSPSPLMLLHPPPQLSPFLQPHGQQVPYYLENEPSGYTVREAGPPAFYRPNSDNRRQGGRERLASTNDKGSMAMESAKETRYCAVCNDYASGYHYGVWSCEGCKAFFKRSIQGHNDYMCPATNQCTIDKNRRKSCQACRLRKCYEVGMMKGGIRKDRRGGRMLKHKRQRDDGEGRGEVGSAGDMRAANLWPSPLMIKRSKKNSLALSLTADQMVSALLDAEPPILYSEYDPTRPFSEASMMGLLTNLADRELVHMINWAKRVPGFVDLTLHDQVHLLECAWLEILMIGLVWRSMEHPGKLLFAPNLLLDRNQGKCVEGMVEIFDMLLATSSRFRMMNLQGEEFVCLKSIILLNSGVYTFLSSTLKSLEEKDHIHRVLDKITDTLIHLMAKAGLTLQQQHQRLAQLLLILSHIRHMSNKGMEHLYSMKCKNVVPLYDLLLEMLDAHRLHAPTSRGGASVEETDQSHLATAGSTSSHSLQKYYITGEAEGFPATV
Summary of the method: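 VM7Luc4E2 cells (endogenous full-length ER-alpha, 4×ERE-luciferase) were precultured 5 days in phenol red-free medium with 10% charcoal-stripped FBS, given 10.0nM ICI-182,780 (final), then treated with compounds at 15 concentrations for 22hr at 37C; luminescence read with ONE-Glo.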

[8] = qHTS assay to identify small molecule agonists or antagonists of the thyroid stimulating hormone receptor (TSHR) signaling pathway - wild type cell line counter screen (AID 1259384; calls by dose curve)
Summary of the method: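 Counter screen in untransfected Hek293: compounds (15-point titration, triplicate) plus phosphodiesterase inhibitor Ro20-1724 added after 18 h plating; 30 min RT. Intracellular cAMP via competitive d2/cryptate immunoassay, 1 h incubation.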

[9] = molecular target: Thyrotropin receptor (Homo sapiens) (UniProt P16473); assay: qHTS assay to identify small molecule antagonists of the thyroid stimulating hormone receptor (TSHR) signaling pathway (AID 1259385; calls by dose curve; also: nearly all actives have a fitted effect of over 20% in size)
Thyrotropin receptor (Homo sapiens), sequence (P16473 whole entry, looked up): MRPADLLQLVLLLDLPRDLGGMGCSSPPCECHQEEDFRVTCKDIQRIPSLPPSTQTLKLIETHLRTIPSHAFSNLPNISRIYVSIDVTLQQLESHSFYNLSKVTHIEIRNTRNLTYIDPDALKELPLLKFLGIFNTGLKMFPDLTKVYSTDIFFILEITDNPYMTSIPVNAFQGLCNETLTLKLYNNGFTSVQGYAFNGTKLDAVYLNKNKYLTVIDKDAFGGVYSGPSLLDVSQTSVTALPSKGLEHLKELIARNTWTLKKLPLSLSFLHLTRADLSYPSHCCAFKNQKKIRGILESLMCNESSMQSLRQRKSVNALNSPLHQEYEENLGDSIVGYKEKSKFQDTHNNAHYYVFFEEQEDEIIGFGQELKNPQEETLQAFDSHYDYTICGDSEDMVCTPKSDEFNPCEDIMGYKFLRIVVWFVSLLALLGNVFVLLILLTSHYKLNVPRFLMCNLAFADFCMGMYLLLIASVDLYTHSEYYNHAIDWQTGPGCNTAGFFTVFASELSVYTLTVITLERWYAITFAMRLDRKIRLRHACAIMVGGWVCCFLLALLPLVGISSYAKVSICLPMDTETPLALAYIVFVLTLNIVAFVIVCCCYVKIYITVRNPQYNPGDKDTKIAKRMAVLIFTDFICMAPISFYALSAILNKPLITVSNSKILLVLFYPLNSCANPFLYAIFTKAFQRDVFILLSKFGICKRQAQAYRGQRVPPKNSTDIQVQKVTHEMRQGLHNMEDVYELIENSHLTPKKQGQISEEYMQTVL
Summary of the method: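 Antagonist mode: compound-treated TSHR-expressing HEK293 cells were stimulated with 1.5 ng/mL TSH (final) in presence of Ro20-1724 for 30 min at RT. HTRF cAMP detection after 1 h; each compound tested at 15 concentrations, triplicate.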

[10] = qHTS assay to identify small molecule agonists of the estrogen receptor alpha (ER-alpha) signaling pathway in the presence of an antagonist - cell viability counter screen (AID 1259386);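 also: series mostly up to about 92 µM; cells exposed to compounds for 22 h at 37 °C before the viability read; nearly all actives have a fitted effect of over 30% in size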
Summary of the method: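 VM7Luc4E2 cells (endogenous full-length ER-alpha, 4×ERE-luciferase) were held 5 days in phenol red-free medium with 10% charcoal-stripped FBS, plated, then given 10.0nM ICI-182,780 and compounds at 15 concentrations for 22hr at 37C; viability read by CellTiter-Fluor fluorescence.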

[11] = molecular target: Progesterone receptor (Homo sapiens) (UniProt P06401); assay: qHTS assay to identify small molecule agonists of the progesterone receptor (PR) signaling pathway (AID 1346784; calls by dose curve; also: nearly all actives have a fitted effect of over 30% in size)
Progesterone receptor (Homo sapiens), sequence (P06401 whole entry, looked up): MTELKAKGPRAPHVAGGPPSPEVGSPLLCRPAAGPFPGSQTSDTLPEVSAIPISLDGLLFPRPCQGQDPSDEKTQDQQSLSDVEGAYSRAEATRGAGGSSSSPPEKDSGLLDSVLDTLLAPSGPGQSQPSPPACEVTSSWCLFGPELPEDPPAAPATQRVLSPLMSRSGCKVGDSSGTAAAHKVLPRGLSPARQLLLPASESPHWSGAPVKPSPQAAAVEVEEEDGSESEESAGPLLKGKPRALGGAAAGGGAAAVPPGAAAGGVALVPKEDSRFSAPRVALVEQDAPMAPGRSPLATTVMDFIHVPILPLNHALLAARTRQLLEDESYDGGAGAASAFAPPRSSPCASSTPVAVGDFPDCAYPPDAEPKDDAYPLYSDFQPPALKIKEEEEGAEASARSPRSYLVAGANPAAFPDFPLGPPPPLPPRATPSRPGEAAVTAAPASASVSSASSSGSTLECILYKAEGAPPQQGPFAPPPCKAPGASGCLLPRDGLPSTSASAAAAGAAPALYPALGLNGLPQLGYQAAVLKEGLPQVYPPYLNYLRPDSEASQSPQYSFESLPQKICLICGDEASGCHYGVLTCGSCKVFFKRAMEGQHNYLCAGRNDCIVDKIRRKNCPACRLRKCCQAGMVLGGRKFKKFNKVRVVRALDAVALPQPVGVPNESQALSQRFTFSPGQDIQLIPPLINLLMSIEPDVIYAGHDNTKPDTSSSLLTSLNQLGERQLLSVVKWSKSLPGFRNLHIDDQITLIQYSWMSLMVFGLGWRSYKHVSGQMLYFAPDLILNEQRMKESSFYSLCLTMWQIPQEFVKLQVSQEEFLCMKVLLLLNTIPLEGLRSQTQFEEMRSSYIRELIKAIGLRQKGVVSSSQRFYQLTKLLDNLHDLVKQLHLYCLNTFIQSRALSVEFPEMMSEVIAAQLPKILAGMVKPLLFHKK
Summary of the method: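 Using charcoal-stripped serum (2%) to limit endogenous steroids, PR-UAS-bla HEK 293T cells received compounds for 16 hr at 37C after 6 hr plating; beta-lactamase FRET fluorescence was recorded following 2 hr substrate loading at room temperature.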

[12] = molecular target: Progesterone receptor (Homo sapiens) (UniProt P06401); assay: qHTS assay to identify small molecule antagonists of the progesterone receptor (PR) signaling pathway (AID 1346795; active = well fitted inhibition curve with a large enough effect in the signal ratio in the repeat runs, not every such curve was filed as active; the % refers to the signal ratio)
Summary of the method: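 Inhibition of R5020-induced (1 nM final) beta-lactamase reporter signal in PR-UAS-bla HEK293T cells was scored by FRET fluorescence after overnight (16 hr) compound treatment.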

[13] = qHTS assay to identify small molecule antagonists of the progesterone receptor (PR) signaling pathway - cell viability counter screen (AID 1346798); also: series mostly up to about 92 µM; nearly all actives have a fitted effect of over 50% in size
Summary of the method: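 ATP content as viability readout: CellTiter-Glo luminescence, 30 min room temperature, in PR-UAS-bla HEK293T cells after 16 hr compound/R5020 treatment at 37C and 5% CO2.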

[14] = qHTS assay to identify small molecule antagonists of the TGF-beta/Smad signaling pathway - cell viability counter screen (AID 1346824); also: nearly all actives have a fitted effect of over 50% in size
Summary of the method: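 Cytotoxicity counter-screen run in the same wells as the beta-lactamase Smad reporter read: CellTiter-Glo luminescence after 30 min at room temperature. HEK 293T SBE-bla cells had 5 hr compound exposure at 37 C with TGF-beta1 (0.25 ng/mL stock).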

[15] = qHTS assay to identify small molecule agonists of the TGF-beta/Smad signaling pathway - cell viability counter screen (AID 1346829); also: top concentration of the series differs between compounds; nearly all actives have a fitted effect of over 45% in size
Summary of the method: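 CellTiter-Glo luminescence readout; SBE-bla HEK 293T cells, overnight plating, compound 5 hr at 37 C/5% CO2, then bla substrate 2 hr RT, then CellTiter-Glo 30 min RT.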

[16] = qHTS assay to identify small molecule agonists of the TGF-beta/Smad signaling pathway (AID 1346859; active = well fitted activation curve with a large enough effect in the signal ratio in the repeat runs, not every such curve was filed as active; the % refers to the signal ratio; also: series mostly up to about 77 µM)
Summary of the method: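 Stable Smad binding element-beta-lactamase HEK 293T cells; 5 hr compound exposure at 37 C under 5% CO2; 2 hr room-temperature substrate step; fluorescence excited at 405 nm, collected at 460 nm and 530 nm.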

[17] = molecular target: Thyrotropin-releasing hormone receptor (Homo sapiens) (UniProt P34981); assay: qHTS assay to identify small molecule antagonists of the thyrotropin-releasing hormone receptor (TRHR) signaling pathway (AID 1346877; active = well fitted inhibition curve with a large enough effect in the repeat runs, not every such curve was filed as active; also: series mostly up to about 51 µM)
Thyrotropin-releasing hormone receptor (Homo sapiens), sequence (P34981 whole entry, looked up): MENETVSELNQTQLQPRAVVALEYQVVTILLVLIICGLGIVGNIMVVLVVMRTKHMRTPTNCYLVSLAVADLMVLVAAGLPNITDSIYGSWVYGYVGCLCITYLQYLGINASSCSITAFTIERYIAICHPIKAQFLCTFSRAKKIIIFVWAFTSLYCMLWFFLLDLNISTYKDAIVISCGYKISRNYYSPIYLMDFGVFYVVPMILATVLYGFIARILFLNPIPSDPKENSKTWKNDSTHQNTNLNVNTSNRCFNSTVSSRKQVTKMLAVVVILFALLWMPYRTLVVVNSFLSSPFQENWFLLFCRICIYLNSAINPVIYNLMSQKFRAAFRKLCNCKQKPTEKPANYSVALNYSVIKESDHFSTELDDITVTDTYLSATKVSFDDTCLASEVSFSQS
Summary of the method: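 TRHR-expressing HEK293 cells were seeded, cultured 18 h at 37 °C, then loaded with calcium dye for 2 h. Compounds were pre-incubated 5 min at room temperature before 1 nM TRH (final) was added, and kinetic fluorescence was recorded for 3 min.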

[18] = molecular target: Thyrotropin-releasing hormone receptor (Homo sapiens) (UniProt P34981); assay: qHTS assay to identify small molecule agonists of the thyrotropin-releasing hormone receptor (TRHR) signaling pathway (AID 1346891; calls by dose curve; also: series mostly up to about 58 µM)
Summary of the method: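 In 1536-format, 1500 TRHR-Hek293 cells per well grew 18 h, took up calcium dye for 2 h at 37 °C, received compound, and were read kinetically; 15-point titrations, triplicates.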

[19] = qHTS assay to identify small molecule agonists of the progesterone receptor (PR) signaling pathway - cell viability counter screen (AID 1346799; calls by dose curve; also: nearly all actives have a fitted effect of over 45% in size)
Summary of the method: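 Cytotoxicity in PR-bla HEK293T cells: 16 h compound, 37C; CellTiter-Glo added post-FRET read; luminescence after 30 min RT.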
% is scaled to controls: 0 for no effect and ±100 for the full control effect.

COC(=O)NN
inactive: Potency [1] | outcome [2] | outcome [3] | Potency [4] | Potency [5] | Potency [6] | Potency [7] | outcome [8] | Potency [9] | Potency [10] | Potency [11] | Potency [12] | Potency [13] | Potency [14] | outcome [15] | outcome [16] | outcome [17] | outcome [18]

COC(=O)c1cc(C(=O)OC)cc(S(=O)(=O)O)c1
inactive: Potency [1] | outcome [2] | outcome [3] | Potency [4] | Potency [5] | Potency [6] | outcome [8] | Potency [9] | Potency [10] | Potency [11] | Potency [14] | outcome [15] | outcome [16] | outcome [17] | outcome [18]

CCN(CC)CCNC(=O)c1cc(S(C)(=O)=O)ccc1OC
inactive: Potency [1] | outcome [2] | outcome [3] | Potency [4] | Potency [5] | Potency [6] | Potency [7] | outcome [8] | Potency [9] | Potency [10] | Potency [11] | Potency [12] | Potency [13] | Potency [14] | outcome [15] | outcome [16] | outcome [17] | outcome [18]

CCCCCCCCCCCCCC=O
inactive: activity change, negative = inhibition [1] 13.4% [at 8.39 µM] | activation [2] 5.64% [at 8.39 µM] | activity, negative = inhibition [3] -23.6% [at 8.39 µM] | activity change, negative = cytotoxicity [4] -0.261% [at 8.39 µM] | activity change, negative = cytotoxicity [5] -3.43% [at 8.39 µM] | activity change, negative = cytotoxicity [6] -3.46% [at 8.39 µM] | activation [7] -0.924% [at 8.39 µM] | cAMP activity change [8] 0.631% [at 8.39 µM] | activity change, negative = inhibition [9] -5.31% [at 8.39 µM] | activity change, negative = cytotoxicity [10] 2.15% [at 8.39 µM] | activation [11] -0.302% [at 8.39 µM] | activity change, negative = inhibition [12] 6.1% [at 8.39 µM] | activity change, negative = cytotoxicity [19] 5.7% [at 8.39 µM] | viability change, negative = cytotoxic [14] 6.5% [at 6.97 µM] | activity change, negative = cytotoxicity [15] 12.8% [at 6.97 µM] | activation [16] -2.78% [at 6.97 µM] | activity, negative = inhibition [17] -5.43% [at 4.65 µM] | activation [18] 0.0389% [at 5.23 µM]

CC(C(=O)O)c1ccc(CC2CCCC2=O)cc1 (configuration not stated)
inactive: Potency [1] | outcome [2] | outcome [3] | Potency [4] | Potency [5] | Potency [6] | Potency [7] | outcome [8] | Potency [10] | Potency [11] | Potency [12] | Potency [19] | Potency [14] | outcome [16] | outcome [17] | outcome [18]

CC(=O)OCC(=O)[C@@]1(O)CC[C@H]2[C@@H]3CCC4=CC(=O)CC[C@]4(C)[C@H]3C(=O)C[C@@]21C
inactive: Potency [1] | outcome [2] | outcome [3] | Potency [4] | Potency [5] | Potency [6] | Potency [7] | Potency [10] | Potency [11] | Potency [13] | Potency [19] | Potency [14] | outcome [15] | outcome [16]

CCCN(CCC)CCc1cccc2c1CC(=O)N2
inactive: Potency [1] | outcome [2] | outcome [3] | Potency [4] | Potency [5] | Potency [6] | outcome [8] | Potency [9] | Potency [10] | Potency [11] | Potency [12] | Potency [13] | Potency [19] | Potency [14] | outcome [16] | outcome [17] | outcome [18]

CC/C=C\CC/C=C/C(OCC)OCC
inactive: outcome [2] | outcome [3] | Potency [4] | Potency [5] | Potency [6] | outcome [8] | Potency [9] | Potency [10] | Potency [11] | Potency [12] | Potency [13] | Potency [19] | Potency [14] | outcome [15] | outcome [16]
active: Potency [1] 27.3 µM

Reference: PubChem BioAssay (Tox21)
